Hit rate of the full screen: of about 16,000 compounds, about 5,700 (36%) were called active. About 24% were inconclusive and are not listed. Some of the results follow. A number with no mark means an inactive call. Calls follow the shape of the dose curve; as a rule, active = well fitted curve in the direction sought with a large enough effect; inconclusive = small, poorly fitted or top-dose-only effect, or effect the other way; inactive = no such curve, though single readings can be large or run the other way.
% is scaled to controls: 0 for no effect and ±100 for the full control effect.

For the experiment, the target named is Cytochrome P450 1A2 (Homo sapiens) (UniProt P05177). The experiment is described as follows: Cytochrome panel assay with activity outcomes. Particulars: recombinant CYP, pro-luciferin dealkylation, luminescence, p450-cyp1a2; series mostly up to 57.1 µM; activity, negative = inhibition: at the top concentration.
Sequence of Cytochrome P450 1A2 (Homo sapiens) (P05177 whole entry, looked up): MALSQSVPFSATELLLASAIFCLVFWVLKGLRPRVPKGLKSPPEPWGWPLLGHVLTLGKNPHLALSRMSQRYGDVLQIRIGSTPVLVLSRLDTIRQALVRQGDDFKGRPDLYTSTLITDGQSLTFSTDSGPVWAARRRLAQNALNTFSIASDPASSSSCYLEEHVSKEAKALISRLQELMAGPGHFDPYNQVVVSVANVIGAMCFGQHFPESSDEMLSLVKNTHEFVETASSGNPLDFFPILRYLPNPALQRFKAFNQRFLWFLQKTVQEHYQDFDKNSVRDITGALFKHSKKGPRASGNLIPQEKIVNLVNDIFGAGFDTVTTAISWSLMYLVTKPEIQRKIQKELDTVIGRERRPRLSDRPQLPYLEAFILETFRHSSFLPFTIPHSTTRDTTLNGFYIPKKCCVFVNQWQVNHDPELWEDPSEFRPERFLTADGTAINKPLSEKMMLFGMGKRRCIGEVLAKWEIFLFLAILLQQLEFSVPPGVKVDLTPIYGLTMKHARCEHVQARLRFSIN
Regarding `O=C1c2ccccc2C(=O)N1C[C@]1(C(=O)O)NCCS1(=O)=O`, the “activity, negative = inhibition” value is -5.5% [at 2.29 µM]. For orientation: AC50 means the concentration giving half of the maximal activity seen. On to `O=[n+]1c2c(n([O-])c3cc(F)c(F)cc31)CCCC2`, for which the AC50 was 14.1 µM (active). For the compound `CC(C)CO/N=C1/C[C@@H](O)[C@@H](O)[C@@H]2[C@@H]3C(=O)N(C[C@@H]4CCCO4)C(=O)[C@H]3CC[C@H]12`, the activity, negative = inhibition was -4.99% [at 11.4 µM]. In the case of `c1ccc2c[n+](Cc3ccnc4ccccc34)ccc2c1`, the activity, negative = inhibition was -21.8% [at 2.29 µM]. Turning to `Cc1c(Cl)cnc(NC(=O)COC(=O)CCS(=O)(=O)c2ccccc2)c1Cl`, the AC50 is 11.2 µM (active). In the case of `CCc1ccc(/C=C\C(=O)N2CCc3ccccc3C2)cc1`, the AC50 is 14.1 µM (active). Same read-out and setting: in the case of `NNC(=O)CNc1cccc(Br)c1` it was 0.501 µM (active); in that of `COc1ncc2ncc(=O)n(C)c2n1`, 12.6 µM (active); in that of `C=CCNc1sc(C(=O)c2ccc(C)cc2)c(N)c1C#N`, 1.78 µM (active).

Consider `O=C(c1ccco1)N1CCC[C@@]2(CCN(Cc3ccccc3)C2)C1`, for which the “activity, negative = inhibition” value was -3.18%. `CCOC(=O)c1sc(NC(C)=O)nc1-c1ccccc1`: the AC50 is 2.82 µM (active).

Consider `O=C(O)/C=C\[C@H](O)c1ccc(Cl)cc1`, for which the “activity, negative = inhibition” value is -18%. For `COCc1nnc(NC(=O)CSc2ccc(C)cc2)s1`, the AC50 was 12.6 µM (active). In the case of `CC[C@]1(O)C[C@@H]2CN(CCc3c([nH]c4ccccc34)[C@](C(=O)OC)(c3cc4c(cc3OC)N(C)[C@H]3[C@](O)(C(=O)OC)[C@@H](C(=O)OC)[C@@]5(CC)C=CCN6CC[C@@]43[C@@H]65)C2)C1`, the “activity, negative = inhibition” value was -17.5%. With `CC(=O)N1CCC2(CC1)CN(Cc1ccccc1)C2`, the “activity, negative = inhibition” value was 3.64%. `CCOc1c2ccc(C(=O)NCc3ccco3)cc2nn1CC`: the half-maximal activity concentration (AC50) was 2.51 µM (active). With `O=C1C=C(NCCN2CCOCC2)CC(c2ccccc2)C1` (stereo not given), the “activity, negative = inhibition” value is -25.1%. For `CC(O)(CS(=O)(=O)Cc1ccccc1Cl)C(=O)Nc1cccc(C(F)(F)F)c1` (stereo not given), the “activity, negative = inhibition” value is -13.5%. With `COc1cc(CC(=O)O)c(C(C)=O)cc1OC`, the “activity, negative = inhibition” value was -23%. With `Cc1ccc(C(=O)N/N=C/c2ccc(S(=O)(=O)O)o2)c(Cl)c1`, the “activity, negative = inhibition” value is 2.08%. Still for that read-out and setting: the result for `Cc1nn(Cc2c(F)c(F)c(F)c(F)c2F)c(C)c1NC(=O)c1c(-c2ccccc2)nn(-c2ccccc2)c1C` reads 2.23%. As to `CC(C)(C)C(=O)N(CCN(C(=O)C(C)(C)C)c1ccccc1)c1ccccc1`, the “activity, negative = inhibition” value is -6.47%. For `CC(C)(C)c1ccc(C(=O)NCCC(=O)NCc2ccco2)cc1`, the half-maximal activity concentration (AC50) was 1.58 µM (active). As to `Cc1cccc(NC(=S)Nc2ccc(Br)cc2)c1`, the AC50 is 3.55 µM (active).

Take `CCOC(=O)C1CCCN(C(=O)CCn2nc(-c3ccccc3)ccc2=O)C1` (stereo not given): the “activity, negative = inhibition” value is -23.4%.

For `CC(=O)N1CCC[C@@]2(CCN(c3ccccc3)C2)C1`, the “activity, negative = inhibition” value was 5.33%. Take `O=S(=O)(O)c1ccc(N=Nc2ccccc2)cc1`: the activity, negative = inhibition was -5.18% [at 11.4 µM]. For the compound `Cn1c(=O)c(-c2cccs2)nc2cnc(N3CCNCC3)nc21`, the half-maximal activity concentration (AC50) was 10 µM (active). Turning to `CS(=O)(=O)c1ccc(Cn2c3c(c4cc(F)cc(F)c42)CCC[C@H]3CC(=O)O)cc1`, the “activity, negative = inhibition” value is 5.15%. As to `Cc1ccc(CNC(=O)CCNS(=O)(=O)c2ccc3c(c2)c(=O)n(C)c(=O)n3C)cc1`, the “activity, negative = inhibition” value is 15.7%. For `COc1ccc(NC(=O)N2CCCC3(CCN(C(=O)c4cnccn4)CC3)C2)cc1`, the “activity, negative = inhibition” value was -15.4%. Turning to `CN1CC[C@@]2(CCCN(C(=O)c3cc(C(F)(F)F)cc(C(F)(F)F)c3)C2)C1`, the “activity, negative = inhibition” value is -5.26%.

In the case of `Cc1ccc(C(=O)NNC(=O)C2CCCN(c3ncccn3)C2)cc1` (stereo not given), the “activity, negative = inhibition” value is -4.32%. Consider `COc1cccc(-c2ccc3ncnc(N(C)C)c3c2)c1`, for which the half-maximal activity concentration (AC50) is 0.794 µM (active).

Regarding `COc1cccc(-c2cc(NCc3ccccc3)ncn2)c1`, the concentration at half-maximal activity (AC50) is 2 µM (active). As for `N#Cc1ccc(CN2CC[C@@]3(CCCN(C(=O)c4cc(C(F)(F)F)cc(C(F)(F)F)c4)C3)C2)cc1`, the concentration at half-maximal activity (AC50) is 25.1 µM (active).

On to `COc1cccc(C(C(=O)Nc2ccc(F)cc2)N(C(=O)Cn2nnc3ccccc32)C2CC2)c1` (stereo not given), for which the “activity, negative = inhibition” value is -8.22%. As to `CCn1c(=O)c2[nH]c(-c3ccccc3)nc2n(CC)c1=O`, the half-maximal activity concentration (AC50) is 1 µM (active). In the case of `COc1cccc(C2=NOC(C(=O)Nc3cccnc3)C2)c1` (stereo not given), the AC50 is 10 µM (active). Take `Cc1sc(NC(=O)c2ccco2)c(C(c2cccnc2)N2CCCC2)c1C` (stereo not given): the AC50 was 14.1 µM (active). In the case of `Cc1cc(OCCn2cc(/C(N)=N/O)c3ccccc32)ccc1Cl`, the AC50 is 2 µM (active).

Regarding `CCN(CC)C[C@@H](O)c1ccc2ccc3ccccc3c2c1`, the AC50 was 0.794 µM (active).

Regarding `CN(C)Cc1ccccc1-c1ccc2ncnc(N3CCOCC3)c2c1`, the AC50 is 15.8 µM (active). For the compound `Cc1cc(NS(=O)(=O)c2ccc(NC(=O)CN3C(=O)c4ccccc4C3=O)cc2)nc(C)n1`, the “activity, negative = inhibition” value was 3.64%. Regarding `CCn1c(/C=C2/C(=O)N(C)c3ccccc32)nc2ccccc2c1=O`, the AC50 was 1 µM (active). Regarding `COc1ccc(S(=O)(=O)Nc2ccc(F)cc2)c(C)c1C`, the AC50 is 14.1 µM (active). In the case of `COc1cc(/C=N/NC(=O)c2cccc([N+](=O)[O-])c2)ccc1OCc1ccc(C)cc1`, the “activity, negative = inhibition” value is -24.6%.

`O=C(c1ccc2ncsc2c1)N1CCN(c2ccc(O)cc2)CC1`: the “activity, negative = inhibition” value was -16.1%. On to `CCC(=O)N1CCN(C(=O)c2ccccc2)CC1`, for which the “activity, negative = inhibition” value was -2.9%.

As to `C[n+]1cn(CC(O)COCc2ccccc2)c2ccccc21` (stereo not given), the “activity, negative = inhibition” value is -13%.

(Values after PubChem BioAssay AID1851 (National Center for Advancing Translational Sciences (NCATS), 2009).)
